# High-throughput results deposited in PubChem BioAssay by National Center for Advancing Translational Sciences (NCATS).
# GPT2 inhibitor = Primary qHTS assay for inhibitors of Glutamate pyruvate transaminase 2 (GPT2); AID 1671188, 2021; Alanine aminotransferase 2 (Homo sapiens), Q8TD30; actives 0.25% (n = 100,000); Potency, µM (top dose mostly 57.7 µM), for inactives: at the top dose activity change, negative = inhibition, hits mostly inhibitors; Recombinant GPT2, coupled pyruvate oxidase/HRP Amplex Red fluorescence; further: nearly all actives have a fitted effect of over 60% in size
#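 Inhibition is scored from Amplex Red fluorescence generated when pyruvate oxidase and HRP act on pyruvate released by GPT2. Reactions contain 10ng/uL enzyme, 250uM a-KG and 2mM L-alanine and run 30 min at room temperature.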
# HEK cytotox = Cytotoxic Profiling in HEK 293 Cell Line of Diverse Libraries Using Quantitative High-Throughput Screening. HEK 293 viability, ATP luminescence (CellTiter-Glo), 48-72 h. Potency, µM (titrated, usually from 115 µM), without a hit: at the top dose activity change, negative = cytotoxicity, most hits filed as inhibitors. actives 6.6% (n = 94,000). AID 1345083, 2018; further: nearly all actives have a fitted effect of over 60% in size
#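 CellTiter-Glo luminescence (cellular ATP) was read after 48 or 72 hr of compound exposure at 37 degree Celsius. Cells were HEK 293 plated at 250 cells/well.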
# 3T3 cytotox = Cytotoxic Profiling in NIH 3T3 Cell Line of Diverse Libraries Using Quantitative High-Throughput Screening; NIH 3T3 viability, CellTiter-Glo ATP luminescence, 48-72 h; Potency, µM (series often up to 96.7 µM), for inactives: at the highest dose activity change, negative = cytotoxicity, usual class: inhibitors; actives 4.3% (n = 94,000); further: nearly all actives have a fitted effect of over 55% in size
#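 NIH 3T3 cells at 400 cells/well received 23 nL of compound by pintool and were incubated 48 or 72 h at 37 °C. Viability was read as ATP-coupled CellTiter-Glo luminescence.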
# FLuc inh = Firefly luciferase inhibition profiling of diverse chemical library using quantitative high-throughput screening; actives 2.5% (n = 76,000); AID 1347043, 2019; Potency, µM (top dose mostly 115 µM), usual class: inhibitors; purified P. pyralis luciferase, luminescence, biochemical; Luciferin 4-monooxygenase (Photinus pyralis), P08659; further: nearly all actives have a fitted effect of over 65% in size
# Target sequence (P08659 whole entry, looked up): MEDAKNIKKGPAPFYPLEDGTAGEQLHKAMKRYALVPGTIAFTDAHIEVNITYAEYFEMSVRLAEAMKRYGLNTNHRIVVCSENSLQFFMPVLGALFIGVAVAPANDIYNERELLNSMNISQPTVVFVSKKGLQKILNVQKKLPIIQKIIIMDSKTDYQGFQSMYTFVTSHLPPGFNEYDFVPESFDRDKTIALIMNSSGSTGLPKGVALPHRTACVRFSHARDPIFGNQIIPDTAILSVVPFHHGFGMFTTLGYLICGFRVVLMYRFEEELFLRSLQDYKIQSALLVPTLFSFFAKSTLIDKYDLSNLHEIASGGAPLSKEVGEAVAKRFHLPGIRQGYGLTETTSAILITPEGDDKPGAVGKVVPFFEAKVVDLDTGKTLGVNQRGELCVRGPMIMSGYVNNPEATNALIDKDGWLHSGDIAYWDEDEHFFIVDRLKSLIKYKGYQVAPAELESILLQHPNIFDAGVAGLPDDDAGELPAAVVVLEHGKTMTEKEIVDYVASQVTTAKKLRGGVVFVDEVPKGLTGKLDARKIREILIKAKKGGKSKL
#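 Cell-free enzyme assay, 10nM P. pyralis luciferase, luciferin and ATP each at 10uM. Inhibition profiled over a 6-point titration, read as luminescence.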
# hNpr1 antagonist = Natriuretic polypeptide receptor (hNpr1) antagonism - Primary qHTS | Atrial natriuretic peptide receptor 1 (Homo sapiens), P16066 | HEK293 hNpr1 GloSensor cGMP, ANP-stimulated luminescence | Potency, µM (series often up to 46.3 µM), inactives show at the highest dose activity change, negative = inhibition, actives largely listed as inhibitors | actives 1.6% (n = 76,000) | AID 1347048, 2019; calls by dose curve; further: nearly all actives have a fitted effect of over 60% in size
#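 HEK293 cells stably expressing human Npr1 and cGMP GloSensor pGS-40F, loaded 2 h with 2% GloSensor reagent, given compound 30 min at room temperature. Luminescence read before and 20 min after 0.1 nM hNppA.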
# Active calls of the source: *; i = inactive; u = inconclusive; x = no result shown; ! = not active in a repeat; [ ] = remark or other dose. Sampled rows, rich in hits. Any-hit rate of the full collection: about 10%. Unless noted, the call rests on the fitted dose curve; in most records, active means well fitted curve in the direction sought with a large enough effect; inconclusive means small, poorly fitted or top-dose-only effect, or another doubt; inactive means no such curve, though single readings can be large; an effect the other way counts as inactive or inconclusive. On the % scale 0 is the no-effect control and ±100 the full control effect; potency means the concentration at half of the fitted maximal effect.
SMILES,GPT2 inhibitor,HEK cytotox,3T3 cytotox,FLuc inh,hNpr1 antagonist
CN1CCC(N2CCC(O)(c3csc(CN4CCc5ccccc5C4)n3)CC2)CC1,0%[88.5 µM],40µM*,56µM*,i,4%[70.6 µM]
c1csc(-c2nc3ccncc3[nH]2)c1,2%[88.5 µM],u,100µM*!,u,11%[70.6 µM]
c1ccc(CCc2noc(-c3ccc(NCCN4CCCC4)nc3)n2)cc1,u,u,u,u,-25%
COc1ccc(CNC(=O)C2CCN(C(=O)c3ccc(-c4cncnc4)cc3)CC2)cc1,x,u,-35%,x,x
CCCn1ncnc1C(C)NC(=O)C1CCN(C(=O)C2CC2)CC1 (centres undefined),i,-3%,-5%,i,0%
O=C(Nc1ccccc1Cl)C1CN(S(=O)(=O)C2CC2)CC12CCCCC2 (centres undefined),-5%,-25%,-16%,i,-5%
C[S+](=O)([O-])c1ccc(CC(=O)N2CC(COc3ccccc3)C3(C2)CN(c2ccccc2)C3)cc1 (centres undefined),-6%,u,-32%,i,0%
CC(C)CN(Cc1cccnc1)C1CN(C(=O)CC2CCCCC2)C1,5%,u,5.6µM*,i,-16%
N#Cc1ccc(C(=O)Nc2ccc([C@@H](O)[C@H]3COCC(=O)N3Cc3ccc(F)cc3)cc2)cc1,-1%,u,-29%,i,0%
Cc1ccc(C(=O)NCc2nnc3c(-c4nc(C)no4)cccn23)cc1,i,i,4%,i,1%
Cn1c2c(c3cc(F)ccc31)CN(C(=O)Nc1ccc(F)c(Cl)c1)CC2,-13%,32µM*,13µM*,u,u
COc1ccnc(-c2nnc3ccc(N(C)Cc4ccccc4)nn23)c1,-22%[88.5 µM],56µM*,u,i,-10%[70.6 µM]
COc1ccc(-c2ccccc2NC(=O)C2CCCN(Cc3c(O)cccc3OC)C2)cc1 (centres undefined),-2%,20µM*,u,i,u
CN(c1cc(=O)c2ccnc(-c3ccc(O)c(F)c3)c2o1)C1CCOCC1,u,-19%[172 µM],8.9µM*,i,-3%[70.6 µM]
O=C(c1ccccn1)N1CCC(N2C(=O)C3(CCCCC3)C2c2ccncc2)CC1 (centres undefined),i,5%,-10%,x,x
Nc1ccc2c(N3CCCCC3)ncnc2c1,-16%,-18%,-21%,i,-5%
O=C(Nc1ccc(Cl)cc1)N1Cc2[nH]cnc2C[C@H]1c1nc(-c2ccc3ccccc3c2)no1,-4%,u,u,32µM*,-2%
COc1cccc(-c2ccc(CN3CCCC(NC(=O)c4ccc(Cl)cc4)C3)cc2)c1 (centres undefined),4%,u,u,x,x
COc1cccc(CN2C[C@@H](CO)[C@H](c3ccncc3)C2)c1OC,i,89µM*,-19%,i,3%
O=C(c1cc2cc(F)ccc2[nH]1)N1CCCC(CO)(Cc2cccc(Cl)c2)C1 (centres undefined),u,79µM*,u,u,-19%
O=C(c1ccc(C(F)(F)F)cc1)N1CCC(C(=O)N2CCC(c3ccccc3)CC2)CC1,i,45µM*,u,x,x
CNC(=O)[C@H]1CN(C(=O)c2cc3ccccc3s2)[C@]2(C)C(=O)N(C)c3ccccc3[C@H]12,1%[27.3 µM],u,u,x,x
COCCNC(=O)c1ccc2nnc(-c3ccc([S+](C)(=O)[O-])cc3)n2c1,i,-17%,-12%,x,x
C=CCOCC(O)CN1CCC(=O)N(Cc2ccco2)Cc2c1ccc(OC)c2OCC=C (centres undefined),x,u,-27%,x,x
COC(=O)[C@@H]1Cc2c([nH]c3ccccc23)[C@H]2C[C@@H](NCCO)C[C@@H](c3cccc(OC)c3)N21,-7%,28µM*,28µM*,i,1%
SMILES,GPT2 inhibitor,HEK cytotox,3T3 cytotox,FLuc inh,hNpr1 antagonist
O=c1n(-c2ccc(C(F)(F)F)cc2)nc2n1CCN(Cc1ccccn1)C2,-9%,u,u,u,5%
CCOC(=O)c1ccc(NC(=O)N2Cc3[nH]cnc3C[C@H]2c2nc(C(C)C)no2)cc1,2%[88.5 µM],u,100µM*,i,1%[70.6 µM]
Cc1nncn1C1CCN(S(=O)(=O)c2ccc(F)c(Cl)c2)CC1,-6%,-19%,-12%,i,-11%
O=C(Nc1ccc([C@@H](O)[C@H]2COCC(=O)N2Cc2ccc(F)cc2)cc1)c1ccccc1,1%[88.5 µM],100µM*,u,i,-7%[70.6 µM]
Cc1nn(-c2ccccc2)c2c1C(C(C)C)N(C1CCCN(C(=O)c3ccccc3F)C1)C2=O (centres undefined),x,35µM*,u,x,x
O=C(NCC1(N2CCN(c3ccccc3)CC2)CCOCC1)c1cccnc1Sc1ccccc1,i,x,x,x,x
COc1ncccc1-c1cc(C(=O)N2CCCC(OC)C2)c2c(c1)ncn2C (centres undefined),-21%[88.5 µM],-20%[172 µM],89µM*,i,3%[70.6 µM]
COc1ccc(F)cc1-c1ccc(CN2CCC(N[S+](=O)([O-])c3c(C)noc3C)C2)cc1 (centres undefined),x,45µM*,u,x,x
Cc1cc(C)c(CNC(=O)c2cc(-c3ccc(CO)cc3)cc3c2OCCN3C)c(=O)[nH]1,i,89µM*,13µM*,i,0%[70.6 µM]
CC(C)(C)OC(=O)NC(CN)c1ccccc1Cl (centres undefined),i,-22%[172 µM],-10%[138 µM],x,x
COc1ccc(-c2cc3c(cn2)CN(Cc2ccccc2)CCN3)cc1OC,i,u,45µM*,u,-13%[70.6 µM]
Cc1ccccc1NC(=O)c1cnc2c(c1)N(C(=O)Cc1ccc(C(C)C)cc1)CCC2,-5%[88.5 µM],100µM*,89µM*,i,u
COc1ccc(CC(=O)Nc2ccc([C@H]3OCC(=O)N(Cc4ccc(F)cc4)[C@@H]3CO)cc2)cc1,-1%,u,-20%,i,3%
Cc1noc(-c2cn(C3CCCN(C(=O)c4cccc(Cl)c4)C3)nn2)n1 (centres undefined),-8%,-6%,u,i,-8%
COc1cccc(C(O)c2nc(C(=O)Nc3ccc4c(c3)NC(=O)CO4)c(C)o2)c1 (centres undefined),3%[88.5 µM],89µM*,u,63µM*,-4%[70.6 µM]
Cn1ncc2c(C(=O)N3CCN(Cc4ccccc4)CC3)cc(-c3ccc(Cl)cc3Cl)nc21,i,40µM*,u,x,x
O=C(NCc1cccc(C(F)(F)F)c1)c1ccc2nnc(-c3ccoc3)n2c1,i,u,u,x,x
